Sfp PPTase inh: inhibitors of Bacillus subtilis Sfp phosphopantetheinyl transferase | Q9F4F7 | Biochemical Sfp PPTase activity, qHTS | Potency, µM, for the others: largest response in the series, negative = inhibition, most hits filed as inhibitors | 310,000 compounds, 3.5% hits | AID 1490;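 further: the enzyme is Sfp with the accession as filed and its product quenches rhodamine fluorescence; 0% = enzyme reaction without inhibitor and -100% = no enzyme wells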
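Fluorescence-quenching assay: 15 nM Sfp-PPTase preincubated 15 min at room temperature with compound, then 5 uM rhodamine-CoA and 12.5 uM BHQ-2-labelled YbbR peptide added. Fluorescence (ex 525/em 598 nm) read at start and after 30 min; difference gives rate.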
BAZ2B inh: BAZ2B (human) inhibition | AlphaScreen BAZ2B-H3K14Ac peptide displacement | Potency, µM (titrated, usually from 114 µM), without a hit: at the highest dose activity change, negative = inhibition, actives largely listed as inhibitors | 360,000 compounds, 4.4% hits | Q9UIF8; further: on the % scale 0 is the no-effect control and ±100 the full control effect; nearly all actives have a fitted effect of over 60% in size
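Multi-concentration screen (max 110 uM) measuring displacement of acetylated histone H3 peptide from BAZ2B by AlphaScreen, using 50 nM protein, 50 nM peptide and 10 ug/mL streptavidin donor plus Ni-chelate acceptor beads.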
G9a block: blocks human histone lysine methyltransferase G9a; G9a H3K9 monomethylation, AlphaScreen, 2 h; Q96KQ7; 350,000 compounds, 8.8% hits; Potency, µM (highest dose often 102 µM), for inactives: at the top dose activity, negative = inhibition, hits mostly inhibitors; further: on the % scale 0 is the no-effect control and ±100 the full control effect; nearly all actives have a fitted effect of over 75% in size
Target sequence (Q96KQ7 913-1193 limits assumed): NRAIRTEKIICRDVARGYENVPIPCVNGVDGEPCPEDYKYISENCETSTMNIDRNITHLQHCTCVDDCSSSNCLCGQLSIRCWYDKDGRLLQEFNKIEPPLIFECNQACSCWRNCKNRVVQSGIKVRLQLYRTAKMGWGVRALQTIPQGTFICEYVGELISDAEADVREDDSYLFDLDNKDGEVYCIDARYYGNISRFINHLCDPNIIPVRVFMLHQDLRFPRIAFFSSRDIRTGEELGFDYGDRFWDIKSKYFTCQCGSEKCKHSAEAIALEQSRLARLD
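Methyltransferase reactions run at room temperature for 2 h (20 nM enzyme, 500 nM biotin-H3K9 peptide, 20 uM SAM) after a 15 min compound preincubation; product detected by AlphaScreen beads and anti-H3K9me1 antibody.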
JMJD2A Tudor: inhibitors of human JMJD2A Tudor domain. 390,000 compounds, 4.4% hits. Potency, µM (titrated, usually from 114 µM), without a hit: at the highest dose activity change, negative = inhibition, actives largely listed as inhibitors. AlphaScreen JMJD2A-Tudor / H3K4me3 peptide binding. O75164; further: on the % scale 0 is the no-effect control and ±100 the full control effect; nearly all actives have a fitted effect of over 50% in size
HP1b binding inh: HP1-beta chromodomain-methylated histone interaction inhibition | P83916 | AlphaScreen HP1-beta / biotin-H3K9me3 peptide binding | Potency, µM (doses to about 114 µM), without a hit: at the highest dose activity change, negative = inhibition, usual class: inhibitors | 390,000 compounds, 0.56% hits; further: nearly all actives have a fitted effect of over 70% in size
Target sequence (P83916 whole entry, looked up): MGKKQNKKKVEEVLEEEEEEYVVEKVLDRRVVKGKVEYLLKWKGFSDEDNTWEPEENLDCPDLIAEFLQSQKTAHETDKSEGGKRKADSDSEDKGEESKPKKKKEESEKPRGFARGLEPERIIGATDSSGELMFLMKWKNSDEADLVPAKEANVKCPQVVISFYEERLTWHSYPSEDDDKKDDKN
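Compound inhibition of the preformed complex between 50 nM HP1-beta and 50 nM biotinylated H3K9me3 peptide was read by AlphaScreen. Buffer was PBS pH 7.4 with 0.01% Tween-20. Incubations ran 30 min at room temperature, with 10 ug/mL donor/acceptor beads.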
TDP1 block: blocks human tyrosyl-DNA phosphodiesterase 1; Q9NUW8; recombinant TDP1, AlphaScreen DNA substrate cleavage; Potency, µM (titrated, usually from 130 µM), for the others: at the top dose activity change, negative = inhibition, most hits filed as inhibitors; 350,000 compounds, 0.28% hits; AID 485290; further: on the % scale 0 is the no-effect control and ±100 the full control effect; nearly all actives have a fitted effect of over 40% in size
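E. coli-derived human Tdp1, 1 nM final. Cpd preinc 15 min RT; substrate 15 nM final, 5 min RT; AS bead mix 10 ug/ml final, 10 min RT. Signal loss = tyrosine-FITC cleavage. No-enzyme wells = max signal.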
Active calls of the source: *; u = inconclusive; x = not tested or not shown; [ ] = another dose, or the depositor's remark. In the library only some 12% were active in any assay of this set; here they are far more common. The call rests on the fitted dose curve; in most records, active means well fitted curve in the direction sought with a large enough effect; inconclusive means small, poorly fitted or top-dose-only effect, or another doubt; inactive means no such curve, though single readings can be large; an effect the other way counts as inactive or inconclusive. Potency means the concentration at half of the fitted maximal effect.

SMILES	Sfp PPTase inh	BAZ2B inh	G9a block	JMJD2A Tudor	HP1b binding inh	TDP1 block
CC(Sc1n[nH]c(-c2ccccc2)n1)C(=O)c1c(N)n(C)c(=O)n(C)c1=O (configuration not stated)	x	4%	50µM*	0%	31%	-6%
Cc1c(C)n(CCN(C)C)c2ccc(C(=O)OCCN(C)C)cc12	2%	-26%	14µM*	-7%	9%	2%
CC(C)(C)NC(=O)NC(=O)Cn1ccsc1=N	6%	-1%	-5%[59 µM]	-6%	41%	8%
COc1ccc(N(CC(=O)NCCC2=CCCCC2)S(=O)(=O)c2c(C)[nH]c(=O)[nH]c2=O)cc1	23%	21%	0%	-6%	21%	x
Cc1cccc(C)c1NC(=S)Nc1c(C)n(C)n(-c2ccccc2)c1=O	7%	-7%	0.79µM*	-19%	34%	3%
CC[n+]1c(C)sc2c3ccsc3ccc21	1.4µM*	x	1.6µM*	56µM*	u	3%
CCn1cc(C(=O)O)c(=O)c2cc(F)c(N3CCN(C(=S)NC(=O)c4cc(OC)cc(OC)c4)CC3)cc21	4%	u	22%	14%	20%	45µM*
CC(=O)Nc1ccc(C(=O)NNS(=O)(=O)c2ccc(C)cc2)cc1	-7%	50µM*	20µM*	9%	33%	3%
CC1(C)CC(=O)C(C(C2=C(O)CC(C)(C)CC2=O)c2ccc(Cl)c([N+](=O)[O-])c2)C(=O)C1 (configuration not stated)	24%	-26%	u	-10%	24%	-7%
CCOc1ccccc1Nc1nc(-c2sc(NC(=O)c3cccc(Cl)c3)nc2C)cs1	-20%	u	40µM*	u	u	2%
COCC(C)NC(=O)NC1(C(F)(F)F)Oc2ccc(Cl)cc2O1 (configuration not stated)	-28%	12%	35µM*	-15%[57.1 µM]	3%	-5%
COc1ccc(-c2nc(C#N)c(NCCc3ccccc3)o2)cc1	-2%	1%	-11%[59 µM]	-8%	23%	0%
Cc1cc(C)cc(C(=O)n2cnnc2N)c1	18%	10%	u	-12%	49%	0%
Cc1cc(C)c2c(NC(N)=S)n[nH]c2n1	-19%	0%	25µM*	32µM*	-1%	3%
Cc1ccc(C(=O)CNc2ccc(Cl)cc2)cc1	-3%	u	u	-23%	17%	4%
c1ccc(COc2cccc(CNCc3cccnc3)c2)cc1	-7%	50µM*	u	u	19%	3%
CCc1nnc(NC(=O)CSc2ccc(-c3ccc(-n4cccn4)cc3)nn2)s1	x	12%	10µM*	-4%	31%	x
Cc1ccc(S(=O)(=O)N/N=C/c2c(F)cccc2Cl)cc1	13%	-3%	u	4%	34%	3%
COc1cccc([C@@H]2Oc3ccc(Br)cc3C[C@H]2OC(=O)Nc2ccc(OC(F)F)cc2)c1	-16%	x	x	x	x	-1%
COc1ccc(N2CCN(C(=O)C(OC(C)=O)c3ccccc3)CC2)cc1 (configuration not stated)	10%	-7%	8.9µM*	-3%[57.1 µM]	17%	4%
COc1ccc(Nc2c(-c3ccc(C)o3)nc3cc(C)ccn23)cc1	x	u	16µM*	u	-14%	7%
CCOC(=O)CSC1=NC(=O)CS1	79µM*	u	u	-14%	29%	-5%
NS(=O)(=O)c1ccc(N2C(=O)C(=O)/C(=C(/O)c3ccccc3)C2c2ccc(Cl)cc2)cc1 (configuration not stated)	10%	7%	50µM*	-9%	15%	4%
CCOC(=O)C1=NS(=O)(=O)NC(C)=C1	x	x	x	56µM*	13%	x
CCn1c(C(=O)O)c(CC(=O)Nc2ccccc2OC)c2ccccc21	5%	-14%	11%	-11%	24%	x
SMILES	Sfp PPTase inh	BAZ2B inh	G9a block	JMJD2A Tudor	HP1b binding inh	TDP1 block
COc1cc2c(cc1OC)CN(Cc1ccccc1)CC2	-5%	0%	x	-7%	38%	x
CCOC(=O)c1c(NC(=O)CN2CCN(S(=O)(=O)c3cc(Cl)ccc3Cl)CC2)sc(C(=O)N(C)C)c1C	x	x	x	-27%	15%	x
Cc1ccccc1C(=O)Nc1ccnn1C1CCN(Cc2cnn(C(C)C)c2)CC1	8%	-1%	u	0%	22%	5%
Cc1cc(C)cc(NC(=S)NN)c1	16%	-21%	10µM*	-28%	-11%	0%
O=C(N/N=C/c1ccc(Cl)cc1Cl)c1ccncc1	u	u	x	-16%	25%	2%
O=C(N/N=C/c1cc(Cl)cc([N+](=O)[O-])c1O)c1ccc2c(c1)OCO2	22%	35µM*	u	79µM*	-4%	x
COc1ccc(-c2nc3ccc(C)cn3c2NCc2ccc3c(c2)OCO3)cc1	u	u	-4%	u	-9%	-2%
Cc1ccc(-c2cc(C(F)(F)F)n3nc(C(=O)Nc4sc5c(c4C#N)CCC(C)C5)cc3n2)cc1 (configuration not stated)	x	-14%	-4%[59 µM]	-13%	16%	5%
CC1=Nn2c(nnc2-c2cccs2)SC1	8%	12%	-8%[12.7 µM]	-8%	31%	4%
CC(C)(C)c1ccc(S(=O)(=O)O/N=C2/CCCCC2c2ccc([N+](=O)[O-])cc2[N+](=O)[O-])cc1 (configuration not stated)	-2%	1%	-8%[12.7 µM]	-12%	10%	-6%
N#Cc1nc(Nc2ccc(-c3ccccc3)cc2)nc(NC2CCCC2)n1	x	x	x	-21%	x	1%
O=C(NNC(=S)Nc1ccc(F)c(Cl)c1)c1ccccc1Br	56µM*	0%	-39%[12.7 µM]	-35%	-1%	11%

Screening results from PubChem.
